Bioassay records as filed in PubChem BioAssay.
Rows were chosen to be rich in hits. Some 0.3% of all compounds tested hit in one or more screens of this group.
mcGAS lum = cyclic GMP-AMP synthase inhibitors, mouse, primary biochemical chemiluminescence. inhibition, % at 12.5 µM. Q8C6L5. recombinant cGAS, Kinase-Glo ATP depletion luminescence. actives 0.15% (n = 160,000). AID 1259399, 2018;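 further: 0% = negative control wells and 100% = reference inhibitor with no enzyme activity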
Target sequence (Q8C6L5 whole entry, looked up): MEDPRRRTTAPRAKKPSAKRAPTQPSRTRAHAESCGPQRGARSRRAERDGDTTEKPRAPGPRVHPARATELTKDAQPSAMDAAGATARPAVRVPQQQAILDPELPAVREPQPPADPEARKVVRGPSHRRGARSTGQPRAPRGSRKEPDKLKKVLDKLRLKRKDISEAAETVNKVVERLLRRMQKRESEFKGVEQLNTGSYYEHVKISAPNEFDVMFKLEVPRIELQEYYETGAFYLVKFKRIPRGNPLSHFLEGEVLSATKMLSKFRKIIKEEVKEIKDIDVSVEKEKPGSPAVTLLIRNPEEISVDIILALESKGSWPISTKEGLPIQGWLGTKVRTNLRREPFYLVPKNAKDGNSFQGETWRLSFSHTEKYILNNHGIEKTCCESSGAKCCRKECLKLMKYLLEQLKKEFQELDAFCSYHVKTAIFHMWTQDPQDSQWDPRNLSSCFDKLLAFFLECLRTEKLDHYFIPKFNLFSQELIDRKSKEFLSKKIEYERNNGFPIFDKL
hcGAS lum = Primary biochemical luminescence assay for human cyclic GMP-AMP synthase inhibitors; recombinant h-cGAS, ATP depletion, Kinase-Glo luminescence; inhibition, % at 12.5 µM; Q8N884; AID 1259398, 2018; actives 0.081% (n = 290,000);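 further: 0% = vehicle reaction and 100% = reaction without DNA for no activity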
NPYLR7 agonist = agonists of mosquito NPYLR7 receptor, primary screen, cell-based, Aedes aegypti, calcium fluorescence, mosquito biting behavior | Aedes aegypti neuropeptide Y-like receptor 7 (NPYLR7) | HEK293T NPYLR7/Galpha15, GCaMP6s calcium fluorescence | activation, % at 10 µM | actives 0.15% (n = 270,000) | AID 1259423, 2018; in the data active means activation above about 40%;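 further: 0% = vehicle and 100% = reference agonist at the receptor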
Numbers without * were called inactive; . = not tested or not shown; ! = a repeat was not active. Unless noted, no stated cut-off is given here; in the data, active means inhibition above about 40%; inactive means the rest.

SMILES	mcGAS lum	hcGAS lum	NPYLR7 agonist
O=C1C(Cl)=CC(=NS(=O)(=O)c2ccccc2)C(Cl)=C1Cl	59.3*	58.6*	-7.3
CCCc1[nH]n(-c2ccc(Cl)cc2)c(=O)c1/C=C1\NC(=O)N(Cc2ccc(C)cc2)C1=O	-7.9	-3.2	45.1*
CNC(=O)C1CN(C(=O)CCl)c2ccccc2O1 (stereo not drawn)	24.1	-10.0	27.7
CCCCCc1ccc(C(=O)N2CCSC2c2ccc(Cl)cc2Cl)cc1 (stereo not drawn)	-4.4	-4.8	-3.0
COc1ccc(/C=C/c2ccc3ccccc3n2)c(OC)c1	-9.6	-10.8	2.0
COc1cc(C=C(C#N)C(N)=O)cc(OC)c1O	.	8.8	24.2
CCOCCCC(=O)N(C)C1CCN(c2ccc(Cl)cc2)CC1	.	-10.9	11.0
CN(C)Cc1ccccc1Cc1ccccc1	.	-3.1	1.6
COC(=O)CC(NS(=O)(=O)c1c(C)noc1C)c1ccc(Cl)cc1 (stereo not drawn)	.	-5.9	1.9
CCc1ccccc1C1c2cccn2CCCN1Cc1ccccc1[N+](=O)[O-] (stereo not drawn)	-3.1	0.5	11.8
O=C(CCl)c1ccc(NC(=O)c2ccco2)cc1	78.1*	-5.6	10.5
Cc1nn(C(C)C)c(C)c1S(=O)(=O)N(c1ccccc1F)C1CCCC1	.	-8.0	4.3
CC(=O)Nc1ccc2c3c(cccc13)C(=O)N(c1ccccc1)C2=O	-5.2	-6.2	-0.5
COc1ccccc1C1CC(c2ccccc2Cl)=NN1C(=O)CN1CCC2(CC1)OCCO2 (stereo not drawn)	-4.2	-4.1	-3.6
COc1ccccc1-n1c(SCC(=O)c2ccc(Cl)cc2)nc2c(c1=O)SCC2	.	-1.6	5.8
CN(C)CCc1cc2c(c3c1ccc1ccccc13)OCO2	56.1*	69.9*	1.6
Clc1ccc(C2=Nc3ncnn3C(c3cccc(Br)c3)C2)cc1 (stereo not drawn)	.	-6.8	12.0
COC(=O)c1ccc2c(c1C)NC(c1ccc([N+](=O)[O-])cc1)C1CC=CC21 (stereo not drawn)	-1.4	-1.0	-2.4
CC(=O)[C@]1(O)Cc2c(O)c3c(c(O)c2[C@@H](O[C@H]2C[C@H](N)[C@H](O)[C@H](C)O2)C1)C(=O)c1ccccc1C3=O	96.1*	68.6*	99.7*
O=C(CCC1CCN(C(=O)C2CCOCC2)CC1)N1CCC(Cc2ccccc2)CC1	.	-5.5	19.0
COc1cccc2c1C(=O)c1c(O)c3c(c(O)c1C2=O)C[C@@](O)(C(C)=O)C[C@@H]3O[C@H]1C[C@H](N)[C@H](O)[C@H](C)O1	.	60.1*!	-2.2
COc1cccc(CN(Cc2ccc(F)cc2)CC(O)COc2ccccc2)c1 (stereo not drawn)	76.3*	-4.2	38.8
CCN(CC)Cc1c(O)cc(C)c2c1O/C(=C\c1cc3ccccc3o1)C2=O	-1.9	-2.4	69.5*
N#Cc1c(N)oc(-c2ccccc2)c1-c1ccccc1	34.2	49.5*	6.5
COC(=O)c1ccccc1NCc1cc(=O)oc2cc(C)c(O)cc12	-1.4	0.5	3.7
SMILES	mcGAS lum	hcGAS lum	NPYLR7 agonist
CCOC(=O)c1sc(NC(=O)CSc2nnc(C)s2)c(C(=O)OCC)c1C	61.3*	-4.3	-3.8
Cc1cc(C)c2c(c1)OC/C(=C\c1csnn1)C2=O	44.8*	-0.9	-3.8
CCC(C(=O)N(Cc1cc(NC(=O)c2ccccc2Cl)ccc1N(C)C)C1CC1)c1ccccc1 (stereo not drawn)	-8.6	-7.8	-0.8
N#Cc1cccc(CSc2nnc(NC(=O)COc3ccccc3)s2)c1	-4.6	-4.5	-1.5
CCOc1ccc(/C=C2N=C(/C=C/c3ccccc3)OC/2=O)cc1	.	-3.7	66.3*
N#CC1C(=N)SC(=N)C(C#N)C1c1cc(Br)ccc1F (stereo not drawn)	57.4*	16.0	3.7
CCC(C(=O)N1CCN(CC(OCc2ccc(C(=O)OC)cc2)c2ccc(Cl)cc2)CC1)c1ccccc1 (stereo not drawn)	87.9*	-6.7	.
Cc1ccc(CN(C)C(=O)CCl)o1	6.6	3.9	-1.4
COc1ccc(-c2cc(C(=O)O)n(-c3ccc([N+](=O)[O-])cc3)n2)c(OC)c1	.	-5.2	20.6
CN(Cc1ccc(-c2ccc(Cl)cc2)o1)C(=O)CCl	49.8*	-4.7	6.1
C=CCCC(O)CNc1ccc(-n2nc(OCCOCC)nc2-c2ccccc2C)cc1 (stereo not drawn)	0.4	52.1*	-1.2
O=C(c1ccco1)N(Cc1c(-c2ccc(F)cc2)noc1N1CCOCC1)CC1CC1	-5.8	-3.8	6.7
CN(C)C(C)(C(=O)Nc1cccc(CN2CCCCC2)c1)c1ccccc1 (stereo not drawn)	.	-3.2	6.0
CC1=C(C(=O)OCC(C)C)C(c2ccccc2[N+](=O)[O-])NC(=O)N1C (stereo not drawn)	-4.7	-6.7	-1.1
C=C(C)C(O)(C(=C)C)c1ccc(CN(Cc2ccc3c(c2)OCO3)Cc2ccco2)o1	-5.4	-2.4	0.1
CC(c1ccccc1)N1CCN(C(=O)c2cccnc2Cl)CC1 (stereo not drawn)	-5.8	-4.6	-2.1
CCn1cc(C(=O)O)c(=O)c2cc(F)c(N3CCNCC3)cc21	-4.1	-1.7	-3.4
COC(=O)c1ccc(COC(CN2CCN(C(=O)c3ccc(Cl)cc3)CC2)c2ccc(Cl)cc2)cc1 (stereo not drawn)	-4.7	-7.0	.
O=C(O)CSc1ccc2c3c(cccc13)C(=O)c1ccccc1-2	65.7*	75.7*	93.6*
Cc1ccc(C(=O)Nc2ccc3c(c2)C(=O)c2ccccc2C3=O)cc1	.	-8.4	-1.0
CCOC(=O)C1=C(O)/C(=C\c2ccc(N(C)C)cc2)SC1=Nc1ccc(OC)cc1OC	0.1	1.5	79.1*
O=C(O)CCN1C(=O)/C(=C/c2ccc(O)cc2)SC1=S	-0.5	-4.2	92.2*
C#CCOc1ccc(CCNC(=O)c2cc(C)on2)cc1	-1.7	-1.3	17.9
CCC(=O)Oc1ccc2c(c1)O/C(=C\c1ccco1)C2=O	79.6*	16.8	-0.9
COCc1cc(C)nc(N/N=C\c2cc(I)c(OC)c(OC)c2)c1C#N	-4.6	-2.9	-1.9
SMILES	mcGAS lum	hcGAS lum	NPYLR7 agonist
CCOc1cc(C=C(C#N)C(=O)OC(C)C)cc(Cl)c1O	.	-7.4	13.7
O=C(O)c1ccc(CSCC(=O)N2CCCCC2)cc1	-5.8	-8.3	3.3
O=C(/C=C/c1ccc(O)cc1)c1ccc(O)cc1O	14.1	-9.6	1.9
COc1cc2c(cc1OC)CN(c1cc(C(=O)NCCCN3CCCCC3C)c3ccccc3n1)CC2 (stereo not drawn)	-6.2	-4.1	4.1
O=C(c1cnccn1)N1CCc2[nH]c3c(Cl)cc(Cl)cc3c2C1	21.8	17.6	3.4
O=c1cc(-c2ccccc2)oc2cc(O)c(O)cc12	29.1	33.6	-4.3
Nc1nnc(-c2ccccc2)o1	.	-4.7	-5.0
Cc1cc(N)c2ccccc2[n+]1CCCCCCCCCC[n+]1c(C)cc(N)c2ccccc21	-1.8	90.9*!	-3.6
COc1ccc2nc(/C=C/C(=O)c3ccc(O)cc3)ccc2c1	75.7*	-5.8	-2.7
CNN=Cc1ccc(SC)cc1	-4.9	-8.5	6.1
CCN(CC)CCCC(C)Nc1c2ccc(Cl)cc2nc2ccc(OC)cc12 (stereo not drawn)	29.3	64.2*!	66.7*
COc1cc(OC)c(OC)cc1C=C1N=C(c2cccc(C)c2)OC1=O	.	-5.6	3.4
COCc1cccc(S(=O)(=O)Nc2ccc3ccn(C)c3c2)c1	.	-11.0	13.4
CCc1c(C)nc2c(-c3ccccc3)c(C)[nH]n2c1=O	.	5.6	-2.4
